We go through 16 compounds from PubChem BioAssay (EPA / NIEHS).

The source made the active and inactive calls. Rule for the calls: active = hit-call score of the fitted dose curve at least 0.9, where 1 is the maximum; inactive = score below 0.9.

One assay in a line: CCTE_Mundy_HCI_Cortical_Synap_Neur_Matur_NeuriteSpotCountPerNeuriteLength: CCTE's Synaptogenesis and Neurite Maturation Assay in rat cortical cells for Neurite Spot Count per Neurite Length, Mundy Lab (AID 2284210). A digest of the protocol:
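Synaptophysin spots per unit neurite length, measured by automated imaging of MAP2/synaptophysin/Hoechst-stained neurons. Cultures from rat cortex received chemical at DIV 7 with media change through DIV 12; glial growth arrested by AraC at DIV 5; DMSO baseline.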
As to `CC(C)O`, the compound was called inactive.
Take `F`: the call was inactive.
`CC(=O)N[C@@H](CC(=O)O)C(=O)O`: the result was inactive.
Consider `CCCCCC=C(C)C(CC)CCO` (stereo unspecified), for which the outcome was inactive.
With `BrC1CC(Br)CC(Br)CC(Br)CC(Br)CC(Br)C1` (stereo unspecified), the AC50 (usually the midpoint of the concentration-response curve, whichever way the signal moves) was 3.49 µM (active).
Regarding `C[C@@H]1CC[C@@H](C(C)(C)O)[C@H](O)C1`, the result was inactive.
Consider `CC(C)c1nn(C(=O)NC(C)(C)C)c(=O)n1N`, for which the outcome was inactive.
Consider `[O]=[V]([OH])([OH])[OH]`, for which the AC50 is 40.2 µM (active).
For the compound `CCc1ccccc1`, the call was inactive.
On to `CN(C)CCCn1cc(C2=C(c3c[nH]c4ccccc34)C(=O)NC2=O)c2ccccc21`, for which the compound was called inactive.
On the same count and under the same terms, as for `CCCCCC(C)(CC)C(=O)NC` (stereo unspecified), the entry is “inactive”.
On to `Cc1[nH]n(C)c(=O)c1C(=O)c1ccc(C(F)(F)F)cc1S(C)(=O)=O`, for which the call was inactive.
In the case of `CC(CNC(=S)[S-])NC(=S)[S-].[Zn+2]` (stereo unspecified), the call was inactive.
Regarding `C[C@@H]1CCO[C@H]2Cn3cc(C(=O)NCc4ccc(F)cc4F)c(=O)c(O)c3C(=O)N12`, the AC50 is 7.38 µM (active).

A short description of the next assay: CCTE_Mundy_HCI_Cortical_Synap_Neur_Matur_BPCount: CCTE's Synaptogenesis and Neurite Maturation Assay in rat cortical cells for Branch Point Count, Mundy Lab (AID 2284211). The method in brief:
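HCI read-out of branch points from MAP2/synaptophysin/Hoechst immunofluorescence; rat cortical cultures, AraC DIV 5, dosing DIV 7, fixed DIV 12; fit in positive direction vs DMSO baseline.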
As for `CC(C)O`, the result was inactive.
Take `F`: the outcome was inactive.
In the case of `CC(=O)N[C@@H](CC(=O)O)C(=O)O`, the call was inactive.
In the case of `CCCCCC=C(C)C(CC)CCO` (stereo unspecified), the compound was called inactive.
On to `BrC1CC(Br)CC(Br)CC(Br)CC(Br)CC(Br)C1` (stereo unspecified), for which the half-maximal activity concentration (AC50) was 3.17 µM (active).
Regarding `C[C@@H]1CC[C@@H](C(C)(C)O)[C@H](O)C1`, the result was inactive.
Turning to `CC(C)c1nn(C(=O)NC(C)(C)C)c(=O)n1N`, the result was inactive.
As for `[O]=[V]([OH])([OH])[OH]`, the half-maximal activity concentration (AC50) was 12.2 µM (active).
For `CCc1ccccc1`, the outcome was inactive.
For the compound `CCCCCC(C)(CC)C(=O)NC` (stereo unspecified), the result was inactive.
With `Cc1[nH]n(C)c(=O)c1C(=O)c1ccc(C(F)(F)F)cc1S(C)(=O)=O`, the result was inactive.
Consider `CC(CNC(=S)[S-])NC(=S)[S-].[Zn+2]` (stereo unspecified), for which the AC50 is 50 µM (active).
Same read-out and setting: as for `C[C@@H]1CCO[C@H]2Cn3cc(C(=O)NCc4ccc(F)cc4F)c(=O)c(O)c3C(=O)N12`, the figure is 1.14 µM (active).

A short description of a further assay: CCTE_Mundy_HCI_Cortical_NOG_NeuriteCount: CCTE's Neurite Outgrowth Assay in rat cortical cells for Neurite Count, Mundy Lab (AID 2284212).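 Note: cells fixed about two days after chemical exposure began.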 The method in brief:
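Rat cortical primary cells; compound added 2 h post-plating, 1/10 dilution of working solution. Anti-betaIII-tubulin/AF488 ICC; ArrayScan neurite count vs DMSO.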
With `CC(C)O`, the outcome was inactive.
Take `F`: the compound was called inactive.
In the case of `CCN(CC)CCCC(C)Nc1nc(C)cc(Nc2ccc3nc(C)cc(N)c3c2)n1` (stereo unspecified), the call was inactive.
Consider `CC(=O)N[C@@H](CC(=O)O)C(=O)O`, for which the compound was called inactive.
For `CCCCCC=C(C)C(CC)CCO` (stereo unspecified), the compound was classed as inactive.
`BrC1CC(Br)CC(Br)CC(Br)CC(Br)CC(Br)C1` (stereo unspecified): the AC50 was 8.41 µM (active).
Regarding `C[C@@H]1CC[C@@H](C(C)(C)O)[C@H](O)C1`, the compound was called inactive.
As to `CC(C)c1nn(C(=O)NC(C)(C)C)c(=O)n1N`, the result was inactive.
For `CCc1ccccc1`, the outcome was inactive.
`CCCCCC(C)(CC)C(=O)NC` (stereo unspecified): the compound was classed as inactive.
In the case of `[Li+]`, the compound was called inactive.
Turning to `Cc1[nH]n(C)c(=O)c1C(=O)c1ccc(C(F)(F)F)cc1S(C)(=O)=O`, the compound was called inactive.
As to `CC(CNC(=S)[S-])NC(=S)[S-].[Zn+2]` (stereo unspecified), the AC50 was 31.5 µM (active).
As to `C[C@@H]1CCO[C@H]2Cn3cc(C(=O)NCc4ccc(F)cc4F)c(=O)c(O)c3C(=O)N12`, the compound was classed as inactive.
